Measurements from the supplement of paper PMC6555819.

How the values were obtained:
Assay in all cases: PBM binding z-score (relative to random genomic background probes); higher = stronger binding; sequences stand for … in GC…GCGATTGACAGCGTAGAATGAAGG
[1] = tested on: RARb homodimer (NR concentration 270 nM)
Summary of the method: (§1)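 On custom Agilent 4×180K arrays, double-stranded probes with 34-nt variable regions carried direct-repeat seeds, single-nucleotide variants, half-site ablations or random human genomic background. Ligand-free nuclear receptor dimers were applied for 1 h, and binding was read with antibodies against each partner (one per run). Binding z-scores come from regression-normalized fluorescence, with the random background probes as reference.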

[2] = tested on: RARg:RXRa (NR concentration 270 nM, RXRa partner concentration 90 nM)
Summary of the method: as §1

[3] = tested on: RARg homodimer (NR concentration 270 nM)
Summary of the method: as §1

[4] = tested on: RXRa DBDmut IVT, anti-RXR (DBD mutation: RXRa K156A/R161A, NR concentration 90 nM)
Summary of the method: as §1

[5] = tested on: RXRa homodimer (NR concentration 180 nM)
Summary of the method: as §1

[6] = tested on: THRa:RXRa (NR concentration 90 nM, RXRa partner concentration 90 nM)
Summary of the method: as §1

[7] = tested on: THRa homodimer (NR concentration 90 nM)
Summary of the method: as §1

[8] = tested on: VDR:RXRa (NR concentration 270 nM, RXRa partner concentration 90 nM)
Summary of the method: as §1

[9] = tested on: VDR homodimer (NR concentration 270 nM)
Summary of the method: as §1

Sequence	PBM binding z-score [1]	PBM binding z-score [2]	PBM binding z-score [3]	PBM binding z-score [4]	PBM binding z-score [5]	PBM binding z-score [6]	PBM binding z-score [7]	PBM binding z-score [8]	PBM binding z-score [9]
GCTTACGGGTCAAAGGTTGTAGCATGAATAGAAT	2.84	5.74	4.09	2.43	8.07	3.2	0.00313	4.66	0.93
TCTTGTAGATCAAAGGTTAAGATAGCCGAAGCCT	1.61	2.19	1.11	0.675	3.56	1.38	-0.548	1.49	0.153
CGTCCAAGGTCAAAAGTCAGTGAAGAGATGACGG	3.25	5.69	5.8	3.57	6.1	3.41	1.3	3.74	1.86
GCATATAGGTAATACAAGGTGACAGTCCGATTGT	0.679	0.651	0.825	0.299	0.86	4.15	0.967	0.313	0.0173
CGAACTAGGTCAGAACAGGTCAGTGAAGGATGAT	3.88	3.47	4.34	1.03	2.22	4.08	0.526	2.68	0.955
CCTAGCAGGCCAAGGTCACTCAAGCATTTCGCTT	3.82	3.82	3.92	1.05	3.51	3.66	2.88	2.88	2.2
CAAACTAGGTCAAGAGGTCAAAGTACGCTTCCCG	5.69	8.23	7.27	3.15	8.07	4.23	2.61	6.22	4.76
CCTCGGAGGACAACAGGCGGTCAGAGCTGCCAGA	1.43	1.07	1.63	-0.164	-0.341	0.64	-0.125	-0.555	-0.0839
TCTTGTAGAGCAATAGAGGTTAAGAAAGTGCGCT	0.76	0.413	0.158	-0.107	0.858	1.76	-1.07	1.18	-0.332
CCCAGCAGGCCAGGGTCACTCAAGCATTTCGCTT	2.82	3.02	2.79	0.022	3.26	2.81	1.3	2.42	1.55
ATCTCTAGCTAACCAAGTTCAGTGAATGCCGAAC	1.01	0.314	0.399	0.573	0.0234	0.509	0.214	1.42	2.29
TCTGCTAGGTCAGTTGGTCAGCTATCGAGCTGCC	2.69	2.62	3.33	0.537	0.914	1.2	0.162	0.206	-0.608
CGTCCAAGGTCAAAGGTGAGTGAAGAGATGACGG	4.48	6.91	6.63	3.77	8.39	4.4	2.28	4.94	2.92
CCAGACAGGTGAGTAGGTAACTCAGCCTCGATTA	0.326	0.196	0.224	0.331	0.246	0.0417	0.159	-0.168	-0.162
CTACTAAGGTGAACAAGGTCGTTGATTACTATTC	2.33	2.35	1.64	1.81	2.34	3.61	2.82	6.38	2.67
CGACCAAGGTCAGCAGGTCAGTGAAAGCGACGTG	4.67	6.06	6.15	2.12	4.83	3.54	1.63	3.67	1.16
CAAACTAGGTCACCGGAAGGTAAAAGTCCGCATG	3.46	5.33	5.29	1.61	3.87	3.69	1.84	2.84	1.01
CCAGACACGTGAAAGGTAACTCAGTCTGGTACGC	-0.128	-0.098	0.0725	0.166	0.263	0.166	-0.268	-0.114	-0.17
CCTATTAGTTGACCATAACGGCAACCGAAGCTCG	1.01	0.618	0.817	0.595	0.625	0.388	0.93	0.7	1.08
TAGCCTAGGTCAGATCGGGCCAGGATACGCTATA	1.88	2.77	3.35	-0.775	1.45	4.2	0.225	0.248	-0.433
TCGAGTAGGTTCGGGGCATTCAGAATGGCGTCGA	-0.0297	-0.387	-0.609	0.913	-0.159	0.428	-0.274	0.124	1.09
AGTCAAAGTTCAGGACGAGTTAACGTAAAGCACG	3.1	4.4	4.71	2.71	3.19	2.57	0.422	2.96	2.59
GCTGATAGGTCAACTGATGGTCAGCTAAAGCTCG	3.72	6.23	6.12	1.65	4.91	2.55	-0.713	2.69	-0.0716
TAGCCTAGATCAGATCGGGCCAGTATACGCTATA	-1.29	-0.519	-0.508	-1.09	-0.577	0.52	-1.58	-0.89	-1.04
GTTGCTAGGTCAACTGATGGTCAGCTAAAGCTCG	3.54	5.4	5.9	1.48	3.11	3.09	1.46	2.05	0.164
CAAACTAGCTCAAGGTCAAAGTCGGTTTGTGCCA	4.04	4.12	3.84	2.23	4.51	3.95	3.59	4.51	3.7

Sequence	PBM binding z-score [1]	PBM binding z-score [2]	PBM binding z-score [3]	PBM binding z-score [4]	PBM binding z-score [5]	PBM binding z-score [6]	PBM binding z-score [7]	PBM binding z-score [8]	PBM binding z-score [9]
AGAATGAGGTTATTAAGATCAGGTAATTGCGGTC	1.14	1.13	0.895	1.8	1.87	2.5	1.2	2.82	1.13
TCGAGTAGGTTACCAATGGTGCATTCAGCTTTCT	-0.0825	0.138	0.0849	0.244	0.365	-0.118	-0.617	0.228	-0.499
TCGAGTAGGTTAGTTGGGGCATTCAGCCAACATA	0.525	-0.065	-0.0945	0.0825	-0.226	1.01	-0.251	0.811	-0.0385
ATGTCTAGGTAAGACTCAGTTCAGTGAAGAACGC	0.578	0.0385	0.257	0.0481	0.0164	0.567	0.326	0.683	1.07
TCTCGGATGACACGAAGGTCAGAGCTTTCCAGAG	3.15	2.66	2.31	0.542	2.48	1.68	0.229	1.46	0.13
CGTCCAAGTTCAATGCTAGGTCAGTGAAAGCATT	3.86	5.74	4.36	4.53	2.5	3.53	1.21	4.26	4.43
TCTAGTTGGTCAGAGGTCACACACTCGAAATGCG	4.5	6.07	5.24	1.92	6.47	3.99	2.52	4.95	3.35
CAAACTAGGTCATAGAGGTCAAAGTCCGTGCGTA	5.51	6.95	7.46	3.57	7.64	4.64	2.63	7.8	7.04
CTACCAAGGTGAACAAGGTCCTTGATTACTATTC	1.02	0.733	0.947	0.723	0.86	2.29	1.03	3.56	0.358
CCAGAAAGGTGAGAAGGTAACTCAGCCTCGATTA	1.43	2.36	1.91	0.256	1.53	0.725	0.0189	0.43	-0.238
GCTATCAGGCCATTTGGGTCACTCAATGACGGGC	2.39	1.19	1.66	0.754	0.858	2.55	1.57	1.38	0.781
TAGCCTAGGTCATGGCCCAGTATACCACGCGAAC	3.06	4.47	4.41	0.508	3.73	3.38	1.49	2.25	0.698
GCGACTGGGGCAAAACAGGTTACCATAAGGTTGG	1.31	0.535	0.627	-0.186	0.658	2.3	0.0603	0.212	-0.526
ATATGTAGGTTATCGGTTCATTCAGTTTGCGCAT	1.17	1.39	0.882	2.4	1.66	1.27	1.08	3.97	5.79
CCTAGTTCGTCAAGGTCACACACGCTATAGGTAC	4.36	4.84	4.77	4.16	4.74	4.39	4.47	6.46	6.91
ATCCCAAGGTGATCGTGAGGTCGTTGATACTAAC	1.61	1.97	0.447	0.515	1.21	3.42	2.59	2.87	2.9
ACTTACGGGTCCACGAGGTTATAGCACGCGTATA	1.33	1.43	0.919	3.07	1.61	2.26	1.65	3.52	3.37
TCTAGTTGGTCAAAGGTCACACGCTCGAAATGCG	5.31	7.41	6.67	1.72	8.75	4.01	2.09	5.38	2.92
TCAATTAGTTGATTAGGGCAACCGAAACAGCGGA	0.454	0.298	0.178	0.983	0.591	0.541	0.0743	0.35	0.229
TCTTTTAGATCAAAGGTTAAGAAAGCCGAAGCCT	1.42	1.81	1.01	1.32	2.81	1.33	-0.158	1.51	-0.294
ATATGTAGGTTAAGGGTCATTCTGGTTGGTTCGC	3.64	4.65	3.2	2.17	6.03	3.23	1.75	4.92	4.43
TCATATAGGTAAACAGTTGAAAGTCCGTAAGTTA	0.802	0.44	0.23	1.9	0.856	0.535	0.428	1.13	0.845
GCTTACGGGTCAAAGTTTATAGCATGAATAGAAT	2.72	5.32	4.39	3.19	7.06	2.9	-0.354	4.3	2.25
CCTTACGGGTCATTGACAGGTTATAGCATTTGGA	3.04	5.75	3.8	2.9	5.07	2.91	0.494	4.11	1.67
CAAACTAGGTCAAAGGCCAAAGTCGAGCCAACCA	3.34	5.06	4.83	1.8	4.98	3.05	0.429	2.6	0.659
CCTACTGGGCCAAAAAGGTCATTGAAGCCGATAA	4.33	4.98	4.29	0.615	5.31	3.08	0.418	4.54	2.58
